The values below come from PubChem BioAssay AID2284169 (EPA ToxCast).

Active and inactive are the calls of the source. The calls were made as follows: active = hit-call score of the fitted dose curve at least 0.9, where 1 is the maximum; inactive = score below 0.9.

Sequence of human Opioid Receptor NOP (ORL1) Agonism, OPRL1 (gene 4987) (P41146 whole entry, looked up): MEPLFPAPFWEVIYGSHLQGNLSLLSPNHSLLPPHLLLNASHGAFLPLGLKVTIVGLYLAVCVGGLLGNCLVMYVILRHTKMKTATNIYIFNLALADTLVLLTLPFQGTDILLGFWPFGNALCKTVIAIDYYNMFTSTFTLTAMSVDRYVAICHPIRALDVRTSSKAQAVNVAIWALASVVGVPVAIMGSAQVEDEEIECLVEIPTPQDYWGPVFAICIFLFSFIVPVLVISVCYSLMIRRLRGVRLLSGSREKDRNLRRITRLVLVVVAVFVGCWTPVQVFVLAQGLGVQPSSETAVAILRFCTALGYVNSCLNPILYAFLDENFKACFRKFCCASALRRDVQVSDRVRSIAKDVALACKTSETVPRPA

The target of this assay is human Opioid Receptor NOP (ORL1) Agonism, OPRL1 (gene 4987) (UniProt P41146). The assay can be described thus: ERF_FR_GPCR_hOPRL1: Eurofins (ERF) G Protein-Coupled Receptor (GPCR) Radioligand Binding LeadHunter Assay for human Opioid Receptor NOP (ORL1) Agonism. On the procedure:
ERF_FR_GPCR_hOPRL1 is a biochemical, single-readout assay that uses extracted gene-proteins in a cell-free assay. Measurements were taken 1 hour after chemical dosing in a 96-well plate. See NOP (ORL1) Human Opioid GPCR Binding (Agonist Radioligand) Assay, Cerep.ERF_FR_GPCR_hOPRL1 is an assay component calculated from the ERF_FR_GPCR_hOPRL1 assay. It is designed to measure radioligand binding using a type of binding reporter as detected by scintillation counting with radiometry technology.Data from the assay component ERF_FR_GPCR_hOPRL1 was analyzed at the assay endpoint, ERF_FR_GPCR_hOPRL1, in the positive analysis fitting direction relative to DMSO as the negative control and baseline of activity. Using a type of binding reporter, gain-of-signal activity can be used to understand changes in binding as they relate to gene OPRL1. To generalize the intended target to other relatable targets, this assay endpoint is annotated to the gpcr intended target family, where the subfamily is opioid.
Human cells are incubated for 60 minutes at room temprature with [3H]nociceptin ligand (0.1 nM) and Nociceptin as control inhibitor. Test Sample Requirements: Minimum for 1) Screen: 60 ul of 10 mM stock -OR- 1 mg (pre-weighed) for 10 uM final testing. 2) Dose Response: 90 ul of 10 mM stock -OR- 1 mg (pre-weighed) for a top concentration at 10 uM.
With `COc1cc(CCC(=O)CC(=O)CCc2ccc(O)c(OC)c2)ccc1O`, the call was inactive. By AC50 is commonly meant the concentration giving half of the maximal activity seen. As for `O=C(/C=C/c1ccc(O)cc1)CC(=O)/C=C/c1ccc(O)cc1`, the AC50 was 3.86 µM (active). As for `COc1cc(/C=C/C(=O)CC(=O)/C=C/c2ccc(O)c(OC)c2)ccc1O`, the AC50 is 5 µM (active). As to `CCCCC[C@H](O)CC(=O)CCc1ccc(O)c(OC)c1`, the compound was called inactive.
